Data taken from PubChem BioAssay AID1851 (National Center for Advancing Translational Sciences (NCATS), 2009).
Several values for one entry are separate records, joined by “and”; a condition that tells them apart may be missing. Equal entries are not always repeated. The campaign covered roughly 16,000 compounds. About 5,800 (36%) were called active. Inconclusive results (about 23%) are left out. This is one part of the list. Unmarked numbers belong to inactive results. The call rests on the fitted dose curve; in most records, active means well fitted curve in the direction sought with a large enough effect; inconclusive means small, poorly fitted or top-dose-only effect, or effect the other way; inactive means no such curve, though single readings can be large or run the other way.

target: Cytochrome P450 2C19 (Homo sapiens) (UniProt P33261); test: Cytochrome panel assay with activity outcomes; settings: recombinant CYP, pro-luciferin dealkylation, luminescence, p450-cyp2c19; series mostly up to 57.1 µM; activity, negative = inhibition: at the top concentration
On the % scale 0 is the no-effect control and ±100 the full control effect.

Chain of Cytochrome P450 2C19 (Homo sapiens) (P33261 whole entry, looked up): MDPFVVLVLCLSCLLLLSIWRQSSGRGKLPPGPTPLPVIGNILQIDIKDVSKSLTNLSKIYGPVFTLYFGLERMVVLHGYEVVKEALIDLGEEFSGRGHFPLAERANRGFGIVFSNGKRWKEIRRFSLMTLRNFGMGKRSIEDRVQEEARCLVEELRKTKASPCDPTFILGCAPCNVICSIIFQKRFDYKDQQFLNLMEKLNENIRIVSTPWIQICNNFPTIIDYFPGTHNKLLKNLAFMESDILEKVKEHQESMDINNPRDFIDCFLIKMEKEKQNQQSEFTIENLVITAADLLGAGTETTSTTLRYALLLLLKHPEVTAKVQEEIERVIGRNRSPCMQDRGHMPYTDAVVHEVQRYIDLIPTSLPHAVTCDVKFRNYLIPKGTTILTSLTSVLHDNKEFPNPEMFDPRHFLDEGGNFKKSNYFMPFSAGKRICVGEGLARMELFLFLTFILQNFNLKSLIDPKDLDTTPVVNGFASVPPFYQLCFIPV

SMILES | AC50 | activity, negative = inhibition
O=C(NC1(C(F)(F)F)NC(=O)N(Cc2cccnc2)C1=O)c1ccccc1 (stereo not drawn) | 15.8 µM (active) | 
N[C@@H](Cc1ccccc1)C(=O)O |  | 8.56% [at 11.4 µM]
COc1cc(OC)c2nc(C)c3c(c2c1)N(c1ccc(O)cc1)CC3 | 14.1 µM (active) | 
Cc1ccc(CNC(=O)C2CCC(=O)N2C2CCCCC2)cc1 (stereo not drawn) | 3.16 µM (active) | 
CCC(C)(C)n1nnnc1C(C(C)C)N(Cc1ccco1)Cc1cc2cc3c(cc2[nH]c1=O)OCO3 (stereo not drawn) | 10 µM (active) | 
CCN1C(=O)[C@H]2[C@H]3[C@H](O)[C@H](O)C/C(=N/NC(=O)OCc4ccccc4)[C@@H]3CC[C@@H]2C1=O |  | 36.5% [at 11.4 µM]
O=C(c1coc2ccccc2c1=O)N1CCN(c2cccc(C(F)(F)F)c2)CC1 | 14.1 µM (active) | 
CCc1ccc(C(C(=O)NCc2ccc(OC)cc2)N(CCOC)C(=O)Cc2cccs2)cc1 (stereo not drawn) | 5.62 µM (active) | 
COC(=O)c1ccccc1N/C=C1\CCc2c(c(C)nn2-c2ccccn2)C1=O | 1.26 µM (active) | 
Cn1c(=O)c(CCc2ccccc2)nc2cnc(Nc3ccccc3)nc21 | 15.8 µM (active) | 
CN(CCO)c1nc(N)c2c(N)nc3c(c2c1C#N)CC(=O)N3C1CCCC1 | inactive | 
CC(=O)Nc1ccc2c(c1)/C(=C/c1ccc([N+](C)(C)C)cc1)c1ccccc1-2 |  | -19.5% [at 11.4 µM]
C[N+](C)(CCCCCC[N+](C)(C)CCCN1C(=O)c2cccc3cccc(c23)C1=O)CCCN1C(=O)c2cccc3cccc(c23)C1=O |  | -15.3%
CCOC(=O)Cn1c(CN(Cc2ccccc2)Cc2ccccc2)nc2c1c(=O)[nH]c(=O)n2C | 15.8 µM (active) | 
O=C(O)[C@@H]1[C@@H](C(=O)NCc2ccccn2)[C@@H]2C=C[C@@H]1O2 |  | 36% [at 11.4 µM]
Cc1cnc(CNc2ncncc2-c2ccccc2C)cn1 | 7.94 µM (active) | 
N#Cc1c(N)nc2c(c1-c1cccc(O)c1)CCCCCC2 | 7.08 µM (active) | 
CCNc1ncc2nc(-c3ccc(F)cc3)c(=O)n(C[C@H]3CCCO3)c2n1 |  | -11.2%
CO[C@@H]1COC(=O)C/C=C\[C@H](C)[C@@H](NS(=O)(=O)c2ccc(C)cc2)COC(=O)C/C=C\[C@@H]1C |  | -12.5% [at 11.4 µM] and -34.1% [at 11.4 µM]
CCCn1c(/C=C/c2ccccc2)nc2ccccc21 | 7.94 µM (active) | 
O=[N+]([O-])c1ccc(NN=C2c3ccccc3Cc3ccccc32)c([N+](=O)[O-])c1 |  | -15.8% [at 11.4 µM]
COc1ccccc1NC(=O)c1cnc2n(c1=O)CCS2 |  | -4.96%

SMILES | AC50 | activity, negative = inhibition
COc1ccc2c(Cc3c4ccccc4cc4ccccc34)cncc2c1O | 2.51 µM (active) | 
CCO[C@H](c1cc(OC)cc([N+](=O)[O-])c1OC)[C@H](C)/C=C\CC(=O)OC | 0.398 µM (active) | 
O=C(c1ccncc1)N1CCC2(CC1)CN(c1ncccn1)C2 |  | -28.5%
C/C(CCN1CCc2nc(-c3ccccc3)c(-c3ccccc3)cc2C1)=N\O[C@@H](C)CN1CCCCc2nc(C)c(C)cc21 |  | -15.5% [at 11.4 µM]
N[C@H](C(=O)O)[C@@H](O)c1cnc[nH]1 |  | -17.9% [at 11.4 µM]
c1ccc2c[n+](Cc3ccnc4ccccc34)ccc2c1 |  | 10.8% [at 11.4 µM]
CN1CCC2(CC1)C1CN(C)CC=C1C(C#N)=C(N)C2(C#N)C#N (stereo not drawn) |  | -23.1%
CC1(C)[C@@H]2CC[C@]1(CC(=O)O)[C@H](Cl)C2 |  | 3.64% [at 11.4 µM]
O=C(CN(c1ccccc1)S(=O)(=O)c1ccccc1[N+](=O)[O-])NN=C1CCCCCCC1 | 0.794 µM (active) | 
Clc1ccc(-c2nnc(-c3ccco3)o2)cc1 | 20 µM (active) | 
Clc1ccccc1C(Nc1cnccn1)Nc1cnccn1 |  | 12% [at 11.4 µM]
S=C(CSc1ccccc1)Nc1cccc2ccccc12 | 0.794 µM (active) | 
COc1cc(C)cc(OC)c1/C=C\C(=O)O |  | -0.542% [at 11.4 µM]
Cn1nnnc1SCC(=O)Nc1ccccc1[N+](=O)[O-] |  | -18%
CC(C)(C)N1C(=O)[C@H]2[C@H]3[C@H](O)[C@H](O)C/C(=N/NC(=O)OCc4ccccc4)[C@@H]3CC[C@@H]2C1=O |  | 6.74% [at 11.4 µM]
CCCCCCCCCCCCCCC[C@@H](O)[C@@H](N)CO |  | -34.9%
COc1ccc(C(=O)NCCCN2CCOCC2)cc1OC |  | -12.1%
Cc1ccc(S(=O)(=O)Nc2cc(=O)[nH]c3c2CCC3)cc1 | 0.631 µM (active) | 
CCOC(=O)C1CCN(Cc2cnc(Oc3ccc(OC)cc3)s2)CC1 | 7.94 µM (active) | 
COCC(=O)N1CCC2(CCCN(Cc3ccccc3OC)C2)CC1 |  | 20.3%
C/C(=N\NC(=O)CSCc1ccc(Cl)cc1)c1ccc2c(c1)OCCO2 | 1.26 µM (active) | 
